Experimental data taken from the supplement of paper PMC10849652.
Targets with a hit are over-represented here; the source holds about 8,800 in all. About 0.5% of all pairs of compound and target were hits.

Legend:
Test in all cases: log2 fold change, soluble protein after heating vs DMSO (PISA); higher = thermal stabilisation; K562 lysate, 10 uM; active = over 0.2 and 3.5 SD of the protein, either way, in both replicates (recomputed)
vemurafenib = compound: CCCS(=O)(=O)Nc1ccc(F)c(C(=O)c2c[nH]c3ncc(-c4ccc(Cl)cc4)cc23)c1F [vemurafenib]
Outline: (§1)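 Quantification was by TMTpro 16plex LC-MS/MS with equalised channel sums, applied to the supernatant after 21,000xg for 90 min. Samples were crude K562 extract at 1 mg/mL protein in PBS pH 7.4 with 1 mM MgCl2, treated with 10 μM compound for 30 min, heated for 3 min across 48°C-58°C, pooled and brought to 0.5% NP-40 at 4°C. Values are log-two fold changes in thermal stability relative to solvent controls, from duplicates.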

[1] = compound: CCCS(=O)(=O)Nc1ccc(F)c(C(=O)c2c[nH]c3ncc(Cl)cc23)c1F
Outline: as §1

barasertib = compound: CCN(CCCOc1ccc2c(Nc3cc(CC(=O)Nc4cccc(F)c4)[nH]n3)ncnc2c1)CCOP(=O)(O)O [barasertib]
Outline: as §1

[2] = compound: CC[C@@H]1C(=O)N(C)c2cnc(Nc3ccc(C(=O)NC4CCN(C)CC4)cc3OC)nc2N1C1CCCC1
Outline: as §1

volasertib = compound: CC[C@@H]1C(=O)N(C)c2cnc(Nc3ccc(C(=O)N[C@H]4CC[C@H](N5CCN(CC6CC6)CC5)CC4)cc3OC)nc2N1C(C)C [volasertib]
Outline: as §1

[3] = compound: CCn1c(C(=O)N(C2CC2)C2CC2)cc2c3c(ncn3C)c(Nc3cc(C)n(C)n3)nc21
Outline: as §1

[4] = compound: CCn1cc(-c2ccnc3[nH]c(-c4cccc(CN(C)C)c4)cc23)c(-c2ccc(NC(=O)N(C)C)cc2)n1
Outline: as §1

[5] = compound: CN1CCC(CNc2ccc3ncc(-c4cccc(OC(F)(F)F)c4)n3n2)CC1
Outline: as §1

saracatinib = compound: CN1CCN(CCOc2cc(OC3CCOCC3)c3c(Nc4c(Cl)ccc5c4OCO5)ncnc3c2)CC1 [saracatinib]
Outline: as §1

sotrastaurin = compound: CN1CCN(c2nc(C3=C(c4c[nH]c5ccccc45)C(=O)NC3=O)c3ccccc3n2)CC1 [sotrastaurin]
Outline: as §1

Measured: log2 fold change

TRIM44 (UniProt Q96DX7)
inactive: vemurafenib -0.085 | [1] 0.095 | barasertib 0.066 | [2] -0.075 | volasertib -0.014 | [3] 0.003 | [4] 0.146 | [5] -0.031 | saracatinib 0.023 | sotrastaurin 0.044

TRIM23 (UniProt P36406)
Sequence of UniProt P36406 (P36406 whole entry, looked up): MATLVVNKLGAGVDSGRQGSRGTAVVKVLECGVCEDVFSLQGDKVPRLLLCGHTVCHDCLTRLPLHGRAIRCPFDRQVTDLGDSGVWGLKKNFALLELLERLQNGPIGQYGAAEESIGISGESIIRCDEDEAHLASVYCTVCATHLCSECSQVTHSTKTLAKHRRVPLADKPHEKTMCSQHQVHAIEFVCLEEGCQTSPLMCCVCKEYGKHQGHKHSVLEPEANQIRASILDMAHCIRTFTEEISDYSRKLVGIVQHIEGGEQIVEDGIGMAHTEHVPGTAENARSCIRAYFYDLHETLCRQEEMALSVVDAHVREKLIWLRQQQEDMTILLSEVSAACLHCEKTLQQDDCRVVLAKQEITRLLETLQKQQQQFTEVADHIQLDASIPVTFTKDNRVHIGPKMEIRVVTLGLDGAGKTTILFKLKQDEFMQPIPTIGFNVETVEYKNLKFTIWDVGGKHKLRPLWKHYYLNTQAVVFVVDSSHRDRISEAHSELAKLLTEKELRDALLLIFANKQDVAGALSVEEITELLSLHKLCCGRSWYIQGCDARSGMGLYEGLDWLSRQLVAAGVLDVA
inactive: vemurafenib 0.077 | [1] -0.038 | barasertib 0.119 | [2] 0.115 | volasertib -0.03 | [3] 0.316 | [4] -0.28 | [5] 0.073 | saracatinib 0.096 | sotrastaurin 0.01

UBE2L6 (UniProt O14933)
inactive: vemurafenib 0.031 | [1] -0.035 | barasertib 0.229 | [2] 0.041 | volasertib 0.008 | [3] 0.022 | [4] 0.037 | [5] -0.115 | saracatinib -0.034 | sotrastaurin -0.03

UBE2H (UniProt P62256)
Sequence of UniProt P62256 (P62256 whole entry, looked up): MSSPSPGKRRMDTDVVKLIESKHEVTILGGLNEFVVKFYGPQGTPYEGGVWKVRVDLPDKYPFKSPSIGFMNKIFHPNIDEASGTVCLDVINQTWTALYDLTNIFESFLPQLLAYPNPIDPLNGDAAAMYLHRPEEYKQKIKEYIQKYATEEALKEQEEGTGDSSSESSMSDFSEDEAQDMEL
inactive: vemurafenib -0.032 | [1] -0.013 | barasertib -0.006 | [2] 0.011 | volasertib 0.004 | [3] -0.055 | [4] 0.166 | saracatinib -0.056 | sotrastaurin -0.02
active: [5] -0.227

TYW3 (UniProt Q6IPR3)
inactive: vemurafenib 0.024 | [1] 0.017 | barasertib 0.017 | [2] 0.038 | volasertib -0.002 | [3] -0.02 | [4] -0.218 | [5] 0.031 | saracatinib -0.031 | sotrastaurin -0.003

THADA (UniProt Q6YHU6)
inactive: vemurafenib -0.006 | [1] 0.007 | barasertib 0.038 | [2] -0.028 | volasertib -0.037 | [3] 0.019 | [4] -0.029 | [5] 0.02 | saracatinib 0.029 | sotrastaurin 0.037

TSFM (UniProt P43897)
inactive: vemurafenib -0.007 | [1] 0.005 | barasertib 0.031 | [2] -0.041 | volasertib -0.089 | [3] 0.006 | [4] 0.081 | [5] -0.05 | saracatinib -0.014 | sotrastaurin -0.012

TROAP (UniProt Q12815)
inactive: vemurafenib 0.113 | [1] 0.146 | barasertib 0.053 | [2] 0.063 | volasertib 0.31 | [3] 0.043 | [4] -0.03 | [5] 0.042 | saracatinib 0.014 | sotrastaurin 0.002

TRAPPC9 isoform 2 (UniProt Q96Q05)
inactive: vemurafenib 0.053 | [1] 0.001 | barasertib 0.007 | [2] -0.004 | volasertib -0.059 | [3] 0.021 | [4] 0.011 | [5] 0.019 | saracatinib 0.005 | sotrastaurin -0.035

TBC1D8B (UniProt Q0IIM8)
Sequence of UniProt Q0IIM8 (Q0IIM8 whole entry, looked up): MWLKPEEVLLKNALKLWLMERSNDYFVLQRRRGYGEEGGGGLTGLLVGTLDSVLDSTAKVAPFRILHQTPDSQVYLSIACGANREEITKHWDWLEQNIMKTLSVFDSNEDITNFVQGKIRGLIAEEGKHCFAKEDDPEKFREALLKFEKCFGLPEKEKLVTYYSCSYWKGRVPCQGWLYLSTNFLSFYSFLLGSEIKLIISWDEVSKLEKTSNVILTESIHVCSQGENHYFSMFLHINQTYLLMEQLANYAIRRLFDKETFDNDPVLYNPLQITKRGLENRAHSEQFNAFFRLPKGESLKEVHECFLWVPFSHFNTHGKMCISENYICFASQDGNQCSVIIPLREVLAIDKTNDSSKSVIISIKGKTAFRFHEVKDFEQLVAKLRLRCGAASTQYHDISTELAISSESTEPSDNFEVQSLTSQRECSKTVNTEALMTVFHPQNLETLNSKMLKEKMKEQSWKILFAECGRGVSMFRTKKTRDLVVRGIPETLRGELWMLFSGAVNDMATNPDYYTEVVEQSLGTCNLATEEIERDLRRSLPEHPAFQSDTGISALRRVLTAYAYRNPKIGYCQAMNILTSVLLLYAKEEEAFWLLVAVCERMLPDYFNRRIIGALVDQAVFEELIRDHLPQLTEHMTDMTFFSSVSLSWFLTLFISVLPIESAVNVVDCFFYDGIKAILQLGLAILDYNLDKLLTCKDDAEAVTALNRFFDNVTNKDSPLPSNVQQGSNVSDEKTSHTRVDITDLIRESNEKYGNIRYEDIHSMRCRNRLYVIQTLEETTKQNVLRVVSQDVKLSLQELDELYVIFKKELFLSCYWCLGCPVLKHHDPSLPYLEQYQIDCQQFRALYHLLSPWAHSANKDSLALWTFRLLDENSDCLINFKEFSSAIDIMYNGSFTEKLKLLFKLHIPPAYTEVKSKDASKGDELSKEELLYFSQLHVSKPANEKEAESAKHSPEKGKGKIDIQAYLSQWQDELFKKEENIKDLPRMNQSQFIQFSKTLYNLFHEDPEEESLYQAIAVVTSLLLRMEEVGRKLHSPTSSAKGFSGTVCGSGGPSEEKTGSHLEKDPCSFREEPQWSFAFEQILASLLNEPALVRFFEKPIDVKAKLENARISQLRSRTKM
active: [4] -0.308
inactive: vemurafenib -0.007 | [1] -0.025 | barasertib 0.108 | [2] 0.096 | volasertib 0.072 | [3] -0.024 | [5] 0.192 | saracatinib -0.047 | sotrastaurin -0.042

TRMT12 (UniProt Q53H54)
inactive: vemurafenib 0.059 | [1] -0.009 | barasertib 0.068 | [2] -0.17 | volasertib -0.052 | [3] 0.047 | [4] -0.303 | [5] 0.281 | saracatinib -0.021 | sotrastaurin -0.047

TELO2 (UniProt Q9Y4R8)
inactive: vemurafenib 0.063 | [1] 0 | barasertib 0.088 | [2] -0.073 | volasertib -0.071 | [3] 0.048 | [4] -0.017 | [5] -0.043 | saracatinib 0 | sotrastaurin 0.037

TBRG4 (UniProt Q969Z0)
inactive: vemurafenib -0.016 | [1] 0.008 | barasertib 0.051 | [2] -0.075 | volasertib -0.079 | [3] 0.048 | [4] 0.052 | [5] -0.128 | saracatinib 0.026 | sotrastaurin 0.013

TTC27 (UniProt Q6P3X3)
inactive: vemurafenib 0.015 | [1] 0.007 | barasertib 0.028 | [2] -0.07 | volasertib -0.074 | [3] 0.015 | [4] -0.085 | [5] -0.058 | saracatinib 0.055 | sotrastaurin 0.051

TLE3 isoform 4 (UniProt Q04726)
Sequence of UniProt Q04726 (Q04726 whole entry, looked up): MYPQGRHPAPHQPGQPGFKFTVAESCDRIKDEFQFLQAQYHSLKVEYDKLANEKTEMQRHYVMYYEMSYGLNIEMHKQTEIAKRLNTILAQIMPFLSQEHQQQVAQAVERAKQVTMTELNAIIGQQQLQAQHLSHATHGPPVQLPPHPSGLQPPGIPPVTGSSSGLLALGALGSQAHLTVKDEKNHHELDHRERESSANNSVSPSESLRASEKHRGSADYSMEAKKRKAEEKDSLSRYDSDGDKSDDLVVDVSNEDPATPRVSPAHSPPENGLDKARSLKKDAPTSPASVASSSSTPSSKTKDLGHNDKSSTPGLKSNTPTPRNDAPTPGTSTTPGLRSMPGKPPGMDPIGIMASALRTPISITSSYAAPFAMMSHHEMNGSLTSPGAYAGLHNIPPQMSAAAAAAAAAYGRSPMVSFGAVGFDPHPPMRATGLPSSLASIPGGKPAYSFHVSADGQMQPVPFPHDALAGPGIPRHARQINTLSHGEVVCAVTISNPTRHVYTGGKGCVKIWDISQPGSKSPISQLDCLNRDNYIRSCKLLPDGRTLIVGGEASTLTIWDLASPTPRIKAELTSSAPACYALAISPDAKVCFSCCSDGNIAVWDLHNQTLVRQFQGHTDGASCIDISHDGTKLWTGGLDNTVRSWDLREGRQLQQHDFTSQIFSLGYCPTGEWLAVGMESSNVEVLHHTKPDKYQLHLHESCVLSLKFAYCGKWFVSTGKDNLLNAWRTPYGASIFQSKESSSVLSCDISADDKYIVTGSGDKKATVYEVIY
inactive: vemurafenib 0.009 | [1] 0.01 | barasertib 0.005 | [2] 0.065 | volasertib 0.021 | [3] 0.027 | [4] -0.001 | [5] 0.01 | saracatinib 0.017 | sotrastaurin -0.017

TPM3 (UniProt P06753)
inactive: vemurafenib -0.008 | [1] 0.009 | barasertib -0.02 | [2] 0.043 | volasertib 0.021 | [3] 0.013 | [4] 0.182 | [5] -0.062 | saracatinib -0.011 | sotrastaurin -0.031

UGDH (UniProt O60701)
inactive: vemurafenib 0.008 | [1] 0.017 | barasertib -0.003 | [2] -0.062 | volasertib -0.045 | [3] 0.011 | [4] -0.028 | [5] -0.021 | saracatinib 0.187 | sotrastaurin 0.003

TTMP isoform 3 (UniProt Q5BVD1)
Sequence of UniProt Q5BVD1 (Q5BVD1 whole entry, looked up): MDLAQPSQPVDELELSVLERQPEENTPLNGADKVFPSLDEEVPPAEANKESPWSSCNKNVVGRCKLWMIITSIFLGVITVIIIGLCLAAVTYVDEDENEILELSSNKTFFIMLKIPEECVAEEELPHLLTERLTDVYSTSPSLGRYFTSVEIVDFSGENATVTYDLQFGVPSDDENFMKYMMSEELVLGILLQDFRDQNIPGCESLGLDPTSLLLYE
active: [4] -0.88
inactive: vemurafenib 0.227 | [1] 0.029 | barasertib -0.025 | [2] 0.122 | volasertib 0.031 | [3] -0.182 | [5] 0.316 | saracatinib 0.012 | sotrastaurin -0.029

TUBA1B (UniProt P68363)
inactive: vemurafenib 0.009 | [1] 0 | barasertib 0.013 | [2] -0.02 | volasertib -0.046 | [3] 0.013 | [4] -0.008 | [5] -0.011 | saracatinib 0.003 | sotrastaurin 0.017

TTC38 (UniProt Q5R3I4)
Sequence of UniProt Q5R3I4 (Q5R3I4 whole entry, looked up): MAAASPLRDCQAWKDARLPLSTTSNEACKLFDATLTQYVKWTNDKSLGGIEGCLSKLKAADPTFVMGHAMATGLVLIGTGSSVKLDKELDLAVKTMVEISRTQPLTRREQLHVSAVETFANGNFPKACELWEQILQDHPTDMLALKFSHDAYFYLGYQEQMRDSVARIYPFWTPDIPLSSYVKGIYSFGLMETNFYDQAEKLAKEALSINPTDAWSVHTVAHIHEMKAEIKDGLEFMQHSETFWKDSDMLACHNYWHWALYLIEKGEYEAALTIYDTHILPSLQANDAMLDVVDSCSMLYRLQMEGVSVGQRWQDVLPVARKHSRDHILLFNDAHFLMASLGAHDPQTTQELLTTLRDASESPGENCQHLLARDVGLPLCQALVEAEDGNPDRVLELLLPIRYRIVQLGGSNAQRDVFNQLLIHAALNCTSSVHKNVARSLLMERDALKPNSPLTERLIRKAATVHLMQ
inactive: vemurafenib 0.035 | [1] 0.03 | barasertib 0.102 | [2] 0.004 | volasertib -0.001 | [3] -0.047 | [4] 0.189 | [5] -0.181 | saracatinib -0.026 | sotrastaurin -0.027

TPP2 (UniProt Q5VZU9)
inactive: vemurafenib 0.003 | [1] 0.061 | barasertib -0.002 | [2] 0.014 | volasertib 0.003 | [3] -0.005 | [4] -0.147 | [5] 0.088 | saracatinib -0.022 | sotrastaurin 0.044

TP53RK (UniProt Q96S44)
inactive: vemurafenib -0.018 | [1] 0.047 | barasertib 0 | [2] -0.058 | volasertib -0.002 | [3] 0.013 | [4] 0.025 | [5] -0.039 | saracatinib -0.049 | sotrastaurin -0.023

TTF2 (UniProt Q9UNY4)
Sequence of UniProt Q9UNY4 (Q9UNY4 whole entry, looked up): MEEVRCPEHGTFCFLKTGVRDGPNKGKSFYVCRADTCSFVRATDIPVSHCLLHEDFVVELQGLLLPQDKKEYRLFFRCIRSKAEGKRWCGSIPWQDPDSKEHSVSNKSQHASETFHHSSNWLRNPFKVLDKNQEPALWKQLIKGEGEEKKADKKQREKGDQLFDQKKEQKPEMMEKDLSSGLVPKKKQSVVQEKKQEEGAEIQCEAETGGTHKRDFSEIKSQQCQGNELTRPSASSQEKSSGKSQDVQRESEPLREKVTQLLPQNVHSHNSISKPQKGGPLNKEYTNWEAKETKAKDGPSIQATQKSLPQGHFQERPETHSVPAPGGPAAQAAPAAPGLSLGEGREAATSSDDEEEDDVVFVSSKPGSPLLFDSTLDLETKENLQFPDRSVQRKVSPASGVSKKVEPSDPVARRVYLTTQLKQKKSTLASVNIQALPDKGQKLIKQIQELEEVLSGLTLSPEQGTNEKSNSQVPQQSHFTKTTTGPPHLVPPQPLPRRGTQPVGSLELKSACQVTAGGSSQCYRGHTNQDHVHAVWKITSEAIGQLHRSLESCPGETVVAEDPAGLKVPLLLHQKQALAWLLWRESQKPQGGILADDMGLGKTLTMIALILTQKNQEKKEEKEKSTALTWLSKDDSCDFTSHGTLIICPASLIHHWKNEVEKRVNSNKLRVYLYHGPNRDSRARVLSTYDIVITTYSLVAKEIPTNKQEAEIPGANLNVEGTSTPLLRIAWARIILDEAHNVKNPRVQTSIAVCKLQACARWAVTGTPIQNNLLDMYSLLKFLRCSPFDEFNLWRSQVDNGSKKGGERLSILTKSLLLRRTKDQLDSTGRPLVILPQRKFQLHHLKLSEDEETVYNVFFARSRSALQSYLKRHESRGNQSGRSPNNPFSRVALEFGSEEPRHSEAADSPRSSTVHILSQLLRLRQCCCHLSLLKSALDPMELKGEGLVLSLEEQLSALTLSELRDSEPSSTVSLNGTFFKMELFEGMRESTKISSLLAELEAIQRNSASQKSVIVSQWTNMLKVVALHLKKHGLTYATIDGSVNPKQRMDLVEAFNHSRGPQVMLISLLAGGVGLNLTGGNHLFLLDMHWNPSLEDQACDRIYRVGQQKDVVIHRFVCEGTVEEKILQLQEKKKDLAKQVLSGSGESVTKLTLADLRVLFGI
inactive: vemurafenib 0.008 | [1] 0.037 | barasertib 0.027 | [2] -0.028 | volasertib 0.022 | [3] 0.003 | [4] -0.003 | [5] -0.026 | saracatinib 0.025 | sotrastaurin 0.024

TCF12 isoform 3 (UniProt Q99081)
inactive: vemurafenib 0.008 | [1] -0.068 | barasertib -0.037 | [2] 0.034 | volasertib -0.094 | [3] 0.017 | [4] -0.04 | [5] 0.079 | saracatinib 0.043 | sotrastaurin -0.054

TBC1D2B (UniProt Q9UPU7)
inactive: vemurafenib 0.037 | [1] 0.014 | barasertib 0.001 | [2] 0.012 | volasertib -0.099 | [3] -0.018 | [4] 0.004 | [5] -0.041 | saracatinib 0.033 | sotrastaurin 0.062

TXNRD2 (UniProt Q9NNW7)
inactive: vemurafenib -0.004 | [1] 0.036 | barasertib -0.047 | [2] 0.023 | volasertib -0.005 | [3] -0.008 | [4] -0.031 | [5] 0.082 | saracatinib 0 | sotrastaurin -0.021

TEX30 (UniProt Q5JUR7)
inactive: vemurafenib 0.008 | [1] 0.033 | barasertib 0.109 | [2] -0.077 | volasertib -0.051 | [3] 0.005 | [4] -0.301 | [5] 0.088 | saracatinib -0.011 | sotrastaurin -0.023

TRIP13 (UniProt Q15645)
Sequence of UniProt Q15645 (Q15645 whole entry, looked up): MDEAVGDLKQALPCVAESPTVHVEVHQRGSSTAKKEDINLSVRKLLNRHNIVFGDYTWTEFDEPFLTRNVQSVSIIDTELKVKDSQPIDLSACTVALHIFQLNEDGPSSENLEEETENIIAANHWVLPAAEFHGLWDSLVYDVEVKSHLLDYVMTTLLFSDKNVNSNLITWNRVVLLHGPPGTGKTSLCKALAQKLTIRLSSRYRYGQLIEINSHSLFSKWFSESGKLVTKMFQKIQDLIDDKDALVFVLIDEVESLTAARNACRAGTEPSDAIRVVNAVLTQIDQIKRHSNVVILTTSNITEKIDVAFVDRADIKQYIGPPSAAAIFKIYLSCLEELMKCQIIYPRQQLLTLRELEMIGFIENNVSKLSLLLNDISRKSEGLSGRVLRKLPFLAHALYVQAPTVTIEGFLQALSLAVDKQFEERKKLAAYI
inactive: vemurafenib -0.036 | [1] 0 | barasertib 0.033 | [2] -0.083 | volasertib -0.089 | [3] 0.034 | [4] 0.003 | [5] -0.019 | saracatinib 0.008 | sotrastaurin 0.05

UBXN10 (UniProt Q96LJ8)
inactive: vemurafenib 0.008 | [1] -0.089 | barasertib -0.133 | [2] 0.095 | volasertib 0.074 | [3] 0.01 | [4] -0.082 | [5] 0.021 | saracatinib -0.016 | sotrastaurin -0.012

THAP9 (UniProt Q9H5L6)
inactive: vemurafenib 0.199 | [1] 0.07 | barasertib 0.117 | [2] 0.309 | volasertib 0.088 | [3] -0.401 | [5] 0.151 | saracatinib 0 | sotrastaurin 0.076
active: [4] -0.66

UCHL5 isoform 3 (UniProt Q9Y5K5)
inactive: vemurafenib 0.013 | [1] 0.016 | barasertib -0.001 | [2] -0.019 | volasertib -0.017 | [3] 0.014 | [4] 0.164 | [5] -0.06 | saracatinib -0.012 | sotrastaurin -0.005
